High-throughput results: PubChem, National Center for Advancing Translational Sciences (NCATS)
In the library only some 12% were active in any assay of this set; here they are far more common.
BAZ2B inh = BAZ2B (human) inhibition; Q9UIF8; AlphaScreen BAZ2B-H3K14Ac peptide displacement; Potency, µM (top dose mostly 114 µM), without a hit: at the top dose activity change, negative = inhibition, hits mostly inhibitors; hit rate 4.4% among 360,000; further: on the % scale 0 is the no-effect control and ±100 the full control effect; nearly all actives have a fitted effect of over 60% in size
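Multi-concentration screen (max 110 uM) measuring displacement of acetylated histone H3 peptide from BAZ2B by AlphaScreen, using 50 nM protein, 50 nM peptide and 10 ug/mL streptavidin donor plus Ni-chelate acceptor beads.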
L3MBTL1 block = inhibitors of human L3MBTL1 | Q9Y468 | AlphaScreen L3MBTL1–H3K9me1 peptide binding | Potency, µM (top dose mostly 57.1 µM), for the others: top-dose activity, negative = inhibition, hits mostly inhibitors | hit rate 0.66% among 230,000 | AID 485360; further: on the % scale 0 is the no-effect control and ±100 the full control effect; nearly all actives have a fitted effect of over 60% in size
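L3MBTL1 50 nM + b-AHA-H3(1-15)K9me1 75 nM, 30 min RT; compound added, 30 min RT; streptavidin donor/Ni-chelate acceptor beads 10 ug/mL each final, 30 min RT dark; AlphaScreen read.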
Sfp PPTase inh = Sfp phosphopantetheinyl transferase inhibition | Q9F4F7 | Potency, µM, for inactives: largest response in the series, negative = inhibition, usual class: inhibitors | hit rate 3.5% among 310,000 | Biochemical Sfp PPTase activity, qHTS;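 further: the enzyme is Sfp with the accession as filed and its product quenches rhodamine fluorescence; 0% = enzyme reaction without inhibitor and -100% = no enzyme wells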
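After 15 min at room temperature with compound, 15 nM Sfp received 5 uM rhodamine-CoA plus 12.5 uM BHQ-2-ybbR (50 mM Hepes pH 7.6, 10 mM MgCl2). Rate came from the fluorescence difference over 30 min, ex 525/em 598 nm.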
HP1b chromo inh = blocks HP1-beta chromodomain binding to methylated histone tails; P83916; AlphaScreen HP1-beta / biotin-H3K9me3 peptide binding; Potency, µM (doses to about 114 µM), without a hit: at the highest dose activity change, negative = inhibition, actives largely listed as inhibitors; hit rate 0.56% among 390,000; further: nearly all actives have a fitted effect of over 70% in size
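AlphaScreen: HP1-beta (50 nM) preformed 30 min with biotin-H3(1-18)K9me3 peptide (50 nM) in PBS pH 7.4, 0.01% Tween-20. Compound added for 30 min at RT, then streptavidin donor/nickel chelate acceptor beads (10 ug/mL) for 30 min.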
JMJD2A Tudor inh = inhibitors of human JMJD2A Tudor domain; O75164; Potency, µM (doses to about 114 µM), for inactives: at the top dose activity change, negative = inhibition, most hits filed as inhibitors; hit rate 4.4% among 390,000; AID 504339; AlphaScreen JMJD2A-Tudor / H3K4me3 peptide binding; further: on the % scale 0 is the no-effect control and ±100 the full control effect; nearly all actives have a fitted effect of over 50% in size
Target sequence (O75164 whole entry, looked up, the tested form may be a part): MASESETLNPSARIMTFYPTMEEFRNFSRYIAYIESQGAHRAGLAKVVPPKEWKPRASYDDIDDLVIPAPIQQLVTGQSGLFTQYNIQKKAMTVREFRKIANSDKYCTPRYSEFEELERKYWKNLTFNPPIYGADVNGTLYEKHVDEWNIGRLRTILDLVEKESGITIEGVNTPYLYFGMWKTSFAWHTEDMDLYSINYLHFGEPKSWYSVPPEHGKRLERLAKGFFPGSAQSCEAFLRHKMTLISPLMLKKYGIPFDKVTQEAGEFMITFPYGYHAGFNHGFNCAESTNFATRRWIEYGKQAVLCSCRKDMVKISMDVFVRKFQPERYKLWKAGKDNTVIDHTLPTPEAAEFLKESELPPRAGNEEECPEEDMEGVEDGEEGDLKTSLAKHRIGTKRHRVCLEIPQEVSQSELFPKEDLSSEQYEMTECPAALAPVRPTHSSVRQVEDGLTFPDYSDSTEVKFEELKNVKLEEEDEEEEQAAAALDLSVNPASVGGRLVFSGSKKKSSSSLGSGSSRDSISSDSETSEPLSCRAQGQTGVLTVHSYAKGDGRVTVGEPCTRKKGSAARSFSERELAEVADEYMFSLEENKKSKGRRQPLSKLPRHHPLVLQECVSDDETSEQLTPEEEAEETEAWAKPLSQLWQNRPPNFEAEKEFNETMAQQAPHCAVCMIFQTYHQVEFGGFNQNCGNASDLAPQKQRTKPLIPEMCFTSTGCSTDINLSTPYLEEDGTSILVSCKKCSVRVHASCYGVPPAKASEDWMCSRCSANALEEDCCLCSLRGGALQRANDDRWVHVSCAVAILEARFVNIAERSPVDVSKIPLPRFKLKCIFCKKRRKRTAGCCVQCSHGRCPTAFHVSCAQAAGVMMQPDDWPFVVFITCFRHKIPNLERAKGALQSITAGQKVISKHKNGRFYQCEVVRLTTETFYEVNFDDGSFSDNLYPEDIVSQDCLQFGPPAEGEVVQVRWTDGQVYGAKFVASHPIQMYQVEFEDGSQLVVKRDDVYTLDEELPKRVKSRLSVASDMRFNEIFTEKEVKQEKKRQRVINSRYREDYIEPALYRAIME
G9a inh = blocks human histone lysine methyltransferase G9a; Potency, µM (highest dose often 102 µM), for inactives: at the top dose activity, negative = inhibition, hits mostly inhibitors; G9a H3K9 monomethylation, AlphaScreen, 2 h; hit rate 8.8% among 350,000; further: on the % scale 0 is the no-effect control and ±100 the full control effect; nearly all actives have a fitted effect of over 75% in size
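Readings reflect AlphaScreen signal from monomethyl-H3K9 antibody detection. HMT at 20 nM; substrate b-H3K9 500 nM; cofactor SAM 20 uM; 2 h RT reaction; compounds tested as titrations in qHTS with 15 min preincubation.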
Numbers without * were called inactive; ? = inconclusive; / = not tested or not shown; [ ] = remark or other dose. The call rests on the fitted dose curve; in most records, active means well fitted curve in the direction sought with a large enough effect; inconclusive means small, poorly fitted or top-dose-only effect, or another doubt; inactive means no such curve, though single readings can be large; an effect the other way counts as inactive or inconclusive. Potency means the concentration at half of the fitted maximal effect.

SMILES	BAZ2B inh	L3MBTL1 block	Sfp PPTase inh	HP1b chromo inh	JMJD2A Tudor inh	G9a inh
O=C(/C=C/c1ccc(N2CCCCC2)c([N+](=O)[O-])c1)c1ccc(O)cc1	40µM*	-19%	-2%	35µM*	28µM*	-25%[12.7 µM]
CCOC(=O)C1(C(C)C)Oc2ccccc2C(c2ccc(OC)cc2)=C1C(=O)OC (configuration not stated)	/	/	?	/	/	-8%[59 µM]
COc1ccccc1-c1nn2c(-c3cc(C)[nH]n3)nnc2s1	/	/	/	22%[57 µM]	-12%[57.1 µM]	/
Cc1ccc(NC(=O)C2CCN(C(=O)c3cnn(-c4ccccc4)c3-n3cccc3)CC2)cc1	-26%	/	/	24%	-17%	10%[59 µM]
C/C(=N/NC(=O)c1ccccn1)c1ccc(O)cc1	50µM*	-9%	-25%	59%	?	/
CN(C)S(=O)(=O)c1cccc(NC(=O)CNCc2ccccn2)c1	20µM*	-24%	?	23%	28µM*	/
COc1ccc(/C=C/C(=O)N(CC(C)C)C2CCS(=O)(=O)C2)cc1 (configuration not stated)	8%	-2%	/	29%	5%	3%
Cn1c(=O)c2c(nc(CN3CCOCC3)n2CCc2ccccc2)n(C)c1=O	-15%	-3%	14%	23%	-2%	?
Cc1nc2sc(C)c(C)c2c(=O)o1	-21%	/	20µM*	16%	-10%	?
CCN1C(=O)/C(=C\c2cn(-c3ccccc3)nc2-c2cccnc2)SC1=S	-11%	-4%	3%	18%	-17%	1%
CC(C)[C@@H]1NC(=O)c2cc([N+](=O)[O-])cc(I)c2OCC[C@@H](C(N)=O)NC(=O)[C@H](CCC(=O)O)NC1=O	?	2%	34%	29%	-15%	45µM*
CCN(CC(=O)Nc1ccccc1OC)CC(=O)Nc1ccccc1C(F)(F)F	/	-5%	12%	25%	-3%	4%
CCC(=O)Oc1c(Sc2ccc(Cl)cc2)c(C)nn1-c1ccccc1	1%	/	/	30%	-22%	2.8µM*
CCc1ccc(CN(C(=O)Nc2cccc(Cl)c2)c2ccccn2)cc1	30%	/	/	151%	55%	59%[59 µM]
CCN(CC)CCCNc1cc(C)nc2cc(-c3cccs3)nn12	-37%	-1%	21%	28%	-15%	45µM*
O=S(=O)(c1ccc(Br)cc1)c1nc(-c2ccco2)oc1SCc1ccccc1Cl	1%	/	/	29%	-19%	9%[59 µM]
Cc1ccc(NC(=O)CSc2nc3ccc(Br)cc3[nH]2)c(C)c1	2%	/	/	30%	-15%	8.9µM*
COc1ccccc1CN1CC[C@@]2(CCCN(C(=O)c3c(C)noc3C)C2)C1	/	/	-1%	/	/	-1%[12.7 µM]
Cc1cccc(N2CCN(C(c3ccccc3)c3nnc(-c4ccccc4Cl)o3)CC2)c1C (configuration not stated)	0%	/	/	23%	8%	-5%[59 µM]
COc1ccc(N2CCN(Cc3nc4c(c(=O)[nH]c(=O)n4C)n3Cc3ccccc3C)CC2)cc1	-23%	/	/	19%	-4%	28µM*
CN(CC(=O)Nc1ccc(C#N)cc1)CC(=O)Nc1ccc(N2CCOCC2)cc1	11%	-8%	4%	-7%	40µM*	?
COc1ccc(Cn2c(C(=O)O)c(CNC3CCC(C)CC3)c3ccc(C)cc32)cc1 (configuration not stated)	?	/	/	14%	-26%	?
Cc1cccc(NCc2ccccc2O)c1C	-37%	-9%	4%	1%	?	?
CCc1nnc2n1N=C(c1ccc([N+](=O)[O-])cc1)CS2	-5%	12%	-14%	37%	-5%	35µM*
O=C(CCNC(=O)c1ccc(Cl)cc1)Nc1ncccc1O	79µM*	/	3%	26%	-24%	13%
SMILES	BAZ2B inh	L3MBTL1 block	Sfp PPTase inh	HP1b chromo inh	JMJD2A Tudor inh	G9a inh
N#Cc1ccccc1NC(=O)CSc1nnc(-c2ccccc2)n1-c1ccccc1	3%	1%	15%	28%	1%	?
COC(=O)c1ccccc1NC(=O)CSc1nc(=O)cc(N)n1-c1ccccc1	-14%	/	/	8%	-32%	-11%[59 µM]
CCN1CCN(c2nc(Nc3ccc(C)c(C)c3)nc(N)c2[N+](=O)[O-])CC1	?	-19%	11%	?	?	10µM*
Nc1ccc(N2CCCCCC2)cc1	32µM*	18µM*	8.9µM*	/	/	3.5µM*
Cc1nc(NC(=O)c2cccc(-c3cc4ccccc4oc3=O)c2)ccc1Br	8%	4%	-13%	11%	-3%	5%[59 µM]
Cc1ccc(C(=O)c2no[n+]([O-])c2C(=O)c2ccc(C)cc2)cc1	?	0%	?	-13%	-23%	40µM*
COc1cc(C(=O)N2CCCCCCC2)cc(OC)c1OC	/	/	10%	/	/	-3%[12.7 µM]
CC(C)(C)C1CC=C2C(C#N)=C(N)C(C#N)(C#N)C(c3cccs3)C2C1 (configuration not stated)	?	/	-13%	/	/	50µM*
O=C(CN1C(=O)NC2(CCCC2)C1=O)OCc1cc(=O)n2cc(Br)ccc2n1	?	-7%	9%	?	50µM*	?
O=C(CSc1ccsc1[N+](=O)[O-])NC1CCCC1	-38%	/	7%	5%	-24%	32µM*
CC(=O)Nc1ccc(NC(=O)C2CCN(S(=O)(=O)c3ccc4c(c3)OCCO4)CC2)cc1	13%	0%	/	28%	-5%	18µM*
O=C1CC(N2CCC(Cc3ccccc3)CC2)C(=O)N1CCc1ccccc1 (configuration not stated)	0%	/	56µM*	25%	-5%	50µM*
COc1ccc(CNC(=O)C(C#N)c2nc3ccccc3nc2N2CCN(C)CC2)cc1 (configuration not stated)	50µM*	/	-3%	?	71µM*	?
COc1cccc(CNC(=O)C(Cc2ccccc2)NS(=O)(=O)c2ccc3c(c2)CCN3C(C)=O)c1 (configuration not stated)	/	/	/	36%	0%	-24%[59 µM]
COc1cc(S(=O)(=O)NCc2ccccc2Cl)ccc1-n1cnnn1	?	/	-9%	32%	7%	13µM*
CN(C)/C=C/c1oc2ccc(O)cc2c1[N+](=O)[O-]	25µM*	-11%	8%	-20%	-22%[57.1 µM]	50µM*
COc1ccccc1N1CCN(CC(=O)c2ccc3ccn(C(C)=O)c3c2)CC1	-11%	/	?	41%	-27%	11µM*
CN1CCc2c(sc3c2C(=O)NC(c2ccc(C(C)(C)C)cc2)N3)C1 (configuration not stated)	-17%	/	/	7%	?	8.9µM*
COc1ccc(CCNCc2ccc(OCc3ccccc3)cc2)cc1	2%	/	-22%	12%	-6%	10%
CCOc1ccccc1NC(=O)CSc1ccc(-c2ccco2)nn1	?	/	50µM*	6%	-32%	25µM*
Cn1c(CSCc2ccc(F)cc2)n[nH]c1=S	-9%	7%	-7%	11%	28µM*	/
Cc1cccc(C)c1NC(=O)C1c2cccc[n+]2CC(=O)N1Cc1ccc2c(c1)OCO2 (configuration not stated)	-4%	/	-8%	29%	-16%	8.9µM*
